Targets include RED1(1)/ADARB1 (Homo sapiens, UniProt P78563); KHDRBS1 (Homo sapiens, UniProt Q07666); RBM3 (Homo sapiens, UniProt P98179).
Common to all, as to assay: protein domain microarray probed with biotinylated miRNA; Domain array: 20 mM Tris-HCl pH 7.4, 200 mM KCl, 0.2 mM EDTA, 0.05% NP40, 2 ug/ul heparin, overnight 4 C. ORF array: PBS pH 7.0 with RNase inhibitor, 100 ng RNA; high values mean tight binding
Common to all, as to details: ssRNA

The target in a further experiment is T1, RBM7 (Homo sapiens, UniProt Q9Y580).
T1 sequence: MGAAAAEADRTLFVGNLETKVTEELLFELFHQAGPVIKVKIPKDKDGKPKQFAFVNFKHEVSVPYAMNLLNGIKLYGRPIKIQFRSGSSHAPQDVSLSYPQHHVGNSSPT

A further experiment deals with T2, RNPC2 (Homo sapiens, UniProt Q14498).
T2 sequence: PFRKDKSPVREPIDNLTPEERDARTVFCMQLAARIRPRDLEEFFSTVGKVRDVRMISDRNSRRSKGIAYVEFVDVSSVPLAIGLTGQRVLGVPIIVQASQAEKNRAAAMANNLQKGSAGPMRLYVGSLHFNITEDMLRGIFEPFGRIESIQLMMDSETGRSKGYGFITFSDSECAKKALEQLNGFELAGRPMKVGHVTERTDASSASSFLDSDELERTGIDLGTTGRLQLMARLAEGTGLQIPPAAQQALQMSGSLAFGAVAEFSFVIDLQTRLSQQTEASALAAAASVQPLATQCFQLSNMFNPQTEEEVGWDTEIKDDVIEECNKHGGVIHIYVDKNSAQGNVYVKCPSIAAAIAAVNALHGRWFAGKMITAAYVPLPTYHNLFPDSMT

The target of another experiment is T3, RBM12B(4) (Homo sapiens, UniProt Q8IXT5).
T3 sequence: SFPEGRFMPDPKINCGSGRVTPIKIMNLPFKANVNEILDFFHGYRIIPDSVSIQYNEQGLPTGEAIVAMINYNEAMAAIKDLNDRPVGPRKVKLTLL

A further experiment concerns the target T4, SON (Homo sapiens, UniProt P18583).
T4 sequence: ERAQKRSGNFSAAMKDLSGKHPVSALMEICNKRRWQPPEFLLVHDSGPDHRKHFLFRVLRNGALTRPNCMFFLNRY

The target in another experiment is T5, YTHDF3 (Homo sapiens, UniProt Q7Z739).
T5 sequence: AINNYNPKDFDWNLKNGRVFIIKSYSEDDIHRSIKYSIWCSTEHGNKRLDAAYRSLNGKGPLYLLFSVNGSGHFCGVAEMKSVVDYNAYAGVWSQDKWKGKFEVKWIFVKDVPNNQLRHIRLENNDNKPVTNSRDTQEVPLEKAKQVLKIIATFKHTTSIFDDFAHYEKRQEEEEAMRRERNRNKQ

In the next experiment the target is T6, NOVA2(1-2) (Homo sapiens, UniProt Q9UNW9).
T6 sequence: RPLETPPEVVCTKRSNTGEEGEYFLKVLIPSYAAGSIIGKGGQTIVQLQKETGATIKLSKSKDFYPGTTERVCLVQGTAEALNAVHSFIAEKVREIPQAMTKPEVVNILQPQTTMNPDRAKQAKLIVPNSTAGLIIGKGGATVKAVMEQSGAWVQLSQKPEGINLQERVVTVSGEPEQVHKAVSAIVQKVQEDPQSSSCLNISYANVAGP

The next experiment deals with T7, SFRS4 (Homo sapiens, UniProt Q08170).
T7 sequence: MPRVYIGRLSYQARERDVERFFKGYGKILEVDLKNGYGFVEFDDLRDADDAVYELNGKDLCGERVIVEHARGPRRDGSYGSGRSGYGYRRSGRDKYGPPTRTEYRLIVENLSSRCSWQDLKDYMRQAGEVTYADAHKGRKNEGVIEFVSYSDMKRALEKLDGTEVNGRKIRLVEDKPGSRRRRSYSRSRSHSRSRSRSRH

Sequence of RBM3 (P98179 1-110): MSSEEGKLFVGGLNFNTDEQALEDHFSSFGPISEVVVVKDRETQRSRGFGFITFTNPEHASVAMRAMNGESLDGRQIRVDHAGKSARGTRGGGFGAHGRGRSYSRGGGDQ
Sequence of KHDRBS1 (Q07666 85-210): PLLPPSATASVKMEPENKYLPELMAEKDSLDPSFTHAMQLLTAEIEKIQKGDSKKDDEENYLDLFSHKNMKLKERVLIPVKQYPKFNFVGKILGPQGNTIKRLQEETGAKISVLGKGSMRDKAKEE

With AGAGGUAGUAGGUUGCAUAGUU, the binding signal with RBM7 is 36.3 ± 3 fluorescence intensity; in the experiment with RNPC2, 27 ± 3 fluorescence intensity; with RBM12B(4), 23.2 ± 2.64 fluorescence intensity; with RED1(1)/ADARB1, 152 ± 6.66 fluorescence intensity; with SON it was 20.1 ± 1.45 fluorescence intensity; with KHDRBS1, 21.6 ± 3.36 fluorescence intensity. Further, the binding signal with RBM3 turned out to be 2295 ± 10 fluorescence intensity; with YTHDF3, 60.7 ± 7.12 fluorescence intensity; with NOVA2(1-2), 151 ± 5.8 fluorescence intensity; with SFRS4, 238 ± 11.7 fluorescence intensity.
With UGAGGUAGUAGGUUGUAUAGUU, the binding signal in the experiment with RBM7 amounted to 22.1 ± 0.665 fluorescence intensity; with RED1(1)/ADARB1, 40.73 ± 0.318 fluorescence intensity; with KHDRBS1 it was 22.6 ± 1.88 fluorescence intensity; with RBM3 it was 669 ± 18.7 fluorescence intensity; with YTHDF3, 30 ± 0.891 fluorescence intensity; with SFRS4 it was 20.4 ± 3.62 fluorescence intensity.
On to UGAGGUAGUAGGUUGUGUGGUU, for which the binding signal with RBM7 came out at 50.2 ± 0.997 fluorescence intensity; with RNPC2, 80.9 ± 8.52 fluorescence intensity; with RBM12B(4) it was 50.1 ± 2.09 fluorescence intensity; with RED1(1)/ADARB1 it was 230 ± 23.8 fluorescence intensity; in the experiment with SON, 24.3 ± 4.36 fluorescence intensity; with KHDRBS1 it was 28.3 ± 5.26 fluorescence intensity. Further, the binding signal was determined as 1550 ± 33.7 fluorescence intensity in the experiment with RBM3, 129 ± 9.2 fluorescence intensity with YTHDF3, 40.2 ± 2.14 fluorescence intensity in the experiment with NOVA2(1-2) and 339 ± 8.46 fluorescence intensity with SFRS4.
UAGCUUAUCAGACUGAUGUUGA: the binding signal with RBM3 came out at 409 ± 132 fluorescence intensity.
Take CAGUGCAAUGAUGAAAGGGCAU: the binding signal amounted to 34 ± 2.81 fluorescence intensity in the experiment with RBM7; 38.8 ± 4.95 fluorescence intensity in the experiment with RBM12B(4); 67.57 ± 0.354 fluorescence intensity with RED1(1)/ADARB1; 25.1 ± 9.81 fluorescence intensity with KHDRBS1; 1390 ± 40.6 fluorescence intensity with RBM3; 52.8 ± 5.03 fluorescence intensity in the experiment with YTHDF3. The binding signal came to 71.4 ± 9.69 fluorescence intensity with NOVA2(1-2) and 236 ± 1.78 fluorescence intensity with SFRS4.
Consider UGAGGUAGUAGGUUGUAUGGUU, for which the binding signal came out at 45.27 ± 0.0778 fluorescence intensity with RBM7; 43.3 ± 11.8 fluorescence intensity with RNPC2; 62 ± 3.02 fluorescence intensity with RBM12B(4); 151 ± 4.54 fluorescence intensity in the experiment with RED1(1)/ADARB1; 23.9 ± 4.74 fluorescence intensity in the experiment with SON; 25.6 ± 0.417 fluorescence intensity with KHDRBS1. The binding signal with RBM3 turned out to be 1642 ± 12.9 fluorescence intensity; in the experiment with YTHDF3 it was 117 ± 1.29 fluorescence intensity; with NOVA2(1-2) it was 26.8 ± 4.61 fluorescence intensity; in the experiment with SFRS4, 206 ± 51.4 fluorescence intensity.
